Experimental data as given in PubChem BioAssay AID1159580 (chemical genetic matrix, 2015).
Screen size: about 5,500 compounds; about 2,000 (36%) were called active. Not shown: some 18% with an inconclusive outcome. Rule as the data show it: active = normalized growth mostly below about 0.91 (no sharp cut-off); inconclusive = no clear call, values can overlap the other calls; inactive = mostly above about 0.92. Some of the results follow.

Assay: chemical genetic growth profiling, strain panel (AID 1159580);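 also: tested at 20 µM; growth read once vehicle control cultures reached saturation at 30 °C; 1 = growth at the plate median or of vehicle wells; lower values mean less growth of the strain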
Settings: growth OD

Measured: normalized growth

CCc1ccc2c(O)c3c(cc2c1C(=O)OC)C(=O)c1c(O)ccc(O)c1C3=O
active: S. cerevisiae deletion strains, locus YMR058W, strain fet3, active compounds read low 0.762
inactive: S. cerevisiae deletion strains, locus YJR066W, strain TOR1, active compounds read low 0.895 | S. cerevisiae deletion strains, locus YJR075W, strain HOC1, active compounds read low 0.981 | S. cerevisiae deletion strains, locus YKL068W, active compounds read low 0.99 | S. cerevisiae deletion strains, locus YKL085W, strain MDH1 (second series), active compounds read low 1.05 | S. cerevisiae deletion strains, locus YKL085W, strain MDH1, active compounds read low 1.05 | S. cerevisiae deletion strains, locus YKL160W, strain elf1, active compounds read low 0.996 | S. cerevisiae deletion strains, locus YKR001C, strain vps1, active compounds read low 0.99 | S. cerevisiae deletion strains, locus YKR026C, strain gcn3, active compounds read low 0.979 | S. cerevisiae deletion strains, locus YKR091W, strain srl3, active compounds read low 0.995 | S. cerevisiae deletion strains, locus YLL001W, strain dnm1, active compounds read low 0.973 | S. cerevisiae deletion strains, locus YLL026W, active compounds read low 0.983 | S. cerevisiae deletion strains, locus YLL041C, strain sdh2, active compounds read low 0.999 | S. cerevisiae deletion strains, locus YLR027C, strain aat2, active compounds read low 0.994 | S. cerevisiae deletion strains, locus YLR039C, strain RIC1, active compounds read low 0.961 | S. cerevisiae deletion strains, locus YLR058C, strain SHM2, active compounds read low 0.956 | S. cerevisiae deletion strains, locus YLR102C, strain apc9, active compounds read low 0.999 | S. cerevisiae deletion strains, locus YLR113W, strain HOG1, active compounds read low 0.988 | S. cerevisiae deletion strains, locus YLR221C, strain rsa3, active compounds read low 0.969 | S. cerevisiae deletion strains, locus YLR258W, strain gsy2, active compounds read low 0.989 | S. cerevisiae deletion strains, locus YLR262C, strain YPT6 (second series), active compounds read low 0.956 | S. cerevisiae deletion strains, locus YLR262C, strain YPT6, active compounds read low 0.95 | S. cerevisiae deletion strains, locus YLR268W, strain sec22, active compounds read low 0.98 | S. cerevisiae deletion strains, locus YLR320W, strain mms22, active compounds read low 0.98 | S. cerevisiae deletion strains, locus YLR330W, strain CHS5, active compounds read low 1 | S. cerevisiae deletion strains, locus YLR342W, strain FKS1 (second series), active compounds read low 0.977 | S. cerevisiae deletion strains, locus YLR342W, strain FKS1, active compounds read low 0.968 | S. cerevisiae deletion strains, locus YLR357W, strain rsc2, active compounds read low 0.878 | S. cerevisiae deletion strains, locus YLR370C, strain arc18, active compounds read low 0.949 | S. cerevisiae deletion strains, locus YLR371W, strain rom2, active compounds read low 0.995 | S. cerevisiae deletion strains, locus YLR384C, strain iki3, active compounds read low 1 | S. cerevisiae deletion strains, locus YLR418C, strain cdc73, active compounds read low 0.932 | S. cerevisiae deletion strains, locus YML016C, strain PPZ1, active compounds read low 0.983 | S. cerevisiae deletion strains, locus YML032C, strain rad52, active compounds read low 0.932 | S. cerevisiae deletion strains, locus YML120C, strain ndi1, active compounds read low 0.999 | S. cerevisiae deletion strains, locus YML124C, strain tub3, active compounds read low 0.998 | S. cerevisiae deletion strains, locus YMR078C, strain ctf18, active compounds read low 0.997 | S. cerevisiae deletion strains, locus YMR125W, strain sto1, active compounds read low 1.01 | S. cerevisiae deletion strains, locus YMR129W, active compounds read low 0.966 | S. cerevisiae deletion strains, locus YMR205C, strain PFK2, active compounds read low 0.984 | S. cerevisiae deletion strains, locus YMR223W, strain ubp8, active compounds read low 0.933 | S. cerevisiae deletion strains, locus YMR231W, strain pep5, active compounds read low 0.995 | S. cerevisiae deletion strains, locus YMR307W, strain GAS1, active compounds read low 0.998 | S. cerevisiae deletion strains, locus YNL067W, strain RPL9B, active compounds read low 0.973 | S. cerevisiae deletion strains, locus YNL071W, strain lat1, active compounds read low 1 | S. cerevisiae deletion strains, locus YNL153C, strain GIM3, active compounds read low 0.954 | S. cerevisiae deletion strains, locus YNL183C, strain NPR1, active compounds read low 0.908 | S. cerevisiae deletion strains, locus YNL209W, strain ssb2, active compounds read low 0.981 | S. cerevisiae deletion strains, locus YNL233W, strain BNI4, active compounds read low 0.98 | S. cerevisiae deletion strains, locus YNL248C, strain rpa49, active compounds read low 0.961 | S. cerevisiae deletion strains, locus YNL250W, strain rad50, active compounds read low 0.972 | S. cerevisiae deletion strains, locus YNL271C, strain bni1, active compounds read low 0.965 | S. cerevisiae deletion strains, locus YNL298W, strain CLA4, active compounds read low 0.985 | S. cerevisiae deletion strains, locus YNL307C, strain MCK1, active compounds read low 1 | S. cerevisiae deletion strains, locus YNL322C, strain KRE1 (second series), active compounds read low 0.979 | S. cerevisiae deletion strains, locus YNR049C, strain mso1, active compounds read low 0.967 | S. cerevisiae deletion strains, locus YNR052C, strain pop2, active compounds read low 0.984 | S. cerevisiae deletion strains, locus YOL006C, strain TOP1, active compounds read low 1.07 | S. cerevisiae deletion strains, locus YOL012C, strain htz1 0.673 | S. cerevisiae deletion strains, locus YOL147C, strain pex11, active compounds read low 1.01 | S. cerevisiae deletion strains, locus YOR001W, strain rrp6, active compounds read low 0.973 | S. cerevisiae deletion strains, locus YOR061W, strain CKA2, active compounds read low 0.957 | S. cerevisiae deletion strains, locus YOR069W, strain VPS5, active compounds read low 0.999 | S. cerevisiae deletion strains, locus YOR070C, strain gyp1, active compounds read low 0.988 | S. cerevisiae deletion strains, locus YOR080W, strain dia2, active compounds read low 0.991 | S. cerevisiae deletion strains, locus YOR083W, strain WHI5, active compounds read low 0.98 | S. cerevisiae deletion strains, locus YOR106W, strain vam3, active compounds read low 0.964 | S. cerevisiae deletion strains, locus YOR136W, strain idh2, active compounds read low 1.01 | S. cerevisiae deletion strains, locus YOR144C, strain elg1, active compounds read low 0.993 | S. cerevisiae deletion strains, locus YOR184W, strain ser1, active compounds read low 0.965 | S. cerevisiae deletion strains, locus YOR231W, strain MKK1, active compounds read low 0.965 | S. cerevisiae deletion strains, locus YOR265W, strain rbl2, active compounds read low 0.987 | S. cerevisiae deletion strains, locus YOR270C, strain vph1, active compounds read low 0.827 | S. cerevisiae deletion strains, locus YOR290C, strain snf2, active compounds read low 0.929 | S. cerevisiae deletion strains, locus YOR316C, strain cot1, active compounds read low 0.992 | S. cerevisiae deletion strains, locus YPL051W, strain arl3, active compounds read low 0.953 | S. cerevisiae deletion strains, locus YPL078C, strain atp4, active compounds read low 0.977 | S. cerevisiae deletion strains, locus YPL106C, strain sse1, active compounds read low 0.974 | S. cerevisiae deletion strains, locus YPL240C, strain hsp82, active compounds read low 0.983 | S. cerevisiae deletion strains, locus YPL241C, strain CIN2, active compounds read low 0.99 | S. cerevisiae deletion strains, locus YPL256C, strain CLN2, active compounds read low 1.03 | S. cerevisiae deletion strains, locus YPR119W, strain clb2, active compounds read low 1 | S. cerevisiae deletion strains, locus YPR141C, strain kar3, active compounds read low 0.979 | S. cerevisiae deletion strains, locus YPR163C, strain tif3, active compounds read low 1.01 | S. cerevisiae deletion strains, locus YPR167C, strain met16, active compounds read low 0.965 | S. cerevisiae deletion strains, strain wtn01, active compounds read low 1 | S. cerevisiae strains, strain wild type, active compounds read low 0.971
